Source: PubChem BioAssay (NCATS)
Inconclusive results are not listed. Where a call stands in place of a potency, no number is given. Active and inactive are the calls of the source. Calls follow the shape of the dose curve; as a rule, active = well fitted curve in the direction sought with a large enough effect; inconclusive = small, poorly fitted or top-dose-only effect, or another doubt; inactive = no such curve, though single readings can be large; an effect the other way counts as inactive or inconclusive.

What was measured:
[1] = DH5-alpha competent E. coli microbial cell viability qHTS against the NCATS CANVASS Library (AID 1347377); conditions: outcome: dose series up to 46.1 µM
In short: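 Bacteria were dispensed at 0.2 OD, then compounds were pin-transferred. Plates were incubated overnight at 37C, after which BacTiter-Glo was added and luminescence measured 20 min later.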

[2] = qHTS for H2AX Agonists against the NCATS CANVASS Library (AID 1347378);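 also: phospho-H2AX S139 level in CHO-K1 lysates by TR-FRET emission ratio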
In short: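 CHO-K1, 1000 cells/well, o/n 37C; cpd several conc, 3 hr 37C, 0.76% DMSO; lyse 30 min RT; cryptate anti-pH2AX(S139) + d2 anti-H2AX, 24 hr RT; HTRF 665/620.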

[3] = qHTS for Inflammasome Signaling Inhibitors: IL-1-beta AlphaLISA screen against the NCATS CANVASS Library (AID 1347379);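 also: human THP-1 cells primed with LPS then triggered with ATP; secreted IL-1B measured as AlphaLISA emission at 615 nm; lower signal means less IL-1B release which is the wanted effect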
In short: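 Secreted IL-1B from human THP-1 cells quantified by AlphaLISA 16 hr after compound addition (final up to 57.5 uM). A 1 hr compound pretreatment preceded inflammasome activation with 250 ng/mL LPS plus 1.25 mM ATP (final).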

[4] = qHTS for Antimalaria activity screened against the NCATS CANVASS Library (AID 1347380); also: nearly all actives have a fitted effect of over 40% in size; also: potency is read from the fitted curve at half-maximal effect
In short: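 Compounds are titrated over 11 concentrations onto Dd2 parasite cultures (0.3% parasitemia, 2.5% hematocrit). Growth over 72 h at 37C in low oxygen is measured as SYBR Green DNA fluorescence after lysis.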

[5] = Inflammasome Signaling qHTS Counterscreen: IL-1-beta AlphaLISA counterscreen against the NCATS CANVASS Library (AID 1347381);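 also: cell-free check with purified IL-1β in medium and no THP-1 cells; series mostly up to about 57 µM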
Source text: Natural products and their derivatives continue to be wellsprings of nascent therapeutic potential. However, many laboratories have limited resources for biological evaluation, leaving their previously isolated or synthesized compounds largely or completely untested. To address this issue, the Canvass library of natural products was assembled (https://tripod.nih.gov/canvass), in collaboration with academic and industry researchers, for quantitative high-throughput screening (qHTS) across a diverse set of cell-based and biochemical assays. The pure (>85% purity by liquid chromatography/mass spectrometry [LC/MS]) Canvass library of 346 natural products were submitted by 45 academic laboratories and companies around the world. We collected pure natural products to circumvent deconvolution and structure elucidation due to time and resource limitations. The library was formatted into 1536-well plates and evaluated in 50 qHTS (in an 11-pnt concentration series) bioassays with broad scope of disease-relevant mechanisms. The resulting data set from 50 different assays was then systematically analyzed to identify overall trends and specific natural products with interesting biological activities. […]
IL-1-beta-counterscreen qHTS protocol: 1. […] The AlphaLISA signal was read by the EnVision plate reader (PerkinElmer) using a 680 nm excitation and 615 nm emission filters.

[6] = Cytotoxicity qHTS for assessment of Hepg2 cells membrane integrity screened against the NCATS CANVASS Library (AID 1347387)
In short: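 Cells were seeded at 2000 per well and left overnight to attach. Compounds were pin-transferred to give 0.59 nM - 46 uM in an 11-point series and incubated 5 hr at 37C. CytoTox-ONE reagent was added and, after 10 min at room temperature, fluorescence (ex 560, em 590 nm) was read.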

[7] = qHTS for Activators of p53 Stress Response Pathway screened against the NCATS CANVASS Library (AID 1347388)
In short: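 p53RE-bla HCT-116 cells (4000/well) were plated 5 h at 37C, exposed to compounds for 16 h at 37C over an 11-point concentration series, then loaded with CCF4 for 2 h at room temperature; 460/530 nm emission ratio read.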

[8] = qHTS assay for small molecule disruptors of mitochondrial membrane potential screened against the NCATS CANVASS Library (AID 1347389); also: series mostly up to about 46 µM; nearly all actives have a fitted effect of over 60% in size
In short: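 Mitochondrial depolarization in HepG2 cells is scored as a falling aggregate-to-monomer fluorescence ratio after 1 hr compound exposure and 30 min staining with Mito-MPS dye at 37C, each compound tested as an 11-point titration.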

[9] = Secretion counterscreen for inhibitors of the SERCaMP assay screened against the NCATS CANVASS Library (AID 1347390);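 also: light from luciferase secreted into medium read as a measure of general secretion; series mostly up to about 77 µM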
In short: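 SH-SY5Y-GLuc STOP cells; 4 h attach; cpds 0.001 - 77 uM (qHTS, 11 pts), 20 h 37C/5% CO2; coelenterazine in glow buffer; luminescence, 5 s exposure.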

[10] = qHTS for activators of Nrf2/ARE signaling pathway screened against the NCATS CANVASS Library (AID 1347391); also: nearly all actives have a fitted effect of over 60% in size
In short: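 Beta-lactamase reporter signal, read as 460 and 530 nm emission under 405 nm excitation after 2 h CCF4 loading, reflected ARE activation in HepG2 cells treated 16 h with an 11-point series.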

Row | Compound | outcome [1] | outcome [2] | outcome [3] | Potency [4] | outcome [5] | outcome [6] | outcome [7] | outcome [8] | outcome [9] | outcome [10]
1 | O=C1C[C@@H]2OCC=C3CN4CC[C@]56c7ccccc7N1[C@H]5[C@H]2[C@H]3C[C@H]46 | inactive | inactive | inactive | 13 µM (active) | inactive | inactive | inactive | inactive | inactive | inactive
2 | COc1ccc2[nH]cc(CCN)c2c1 | inactive | inactive | inactive | inactive | inactive | inactive | inactive | inactive | inactive | inactive
